# Experimental data published in PubChem BioAssay (Tox21).
# Records with an inconclusive call do not appear. A number with no mark means an inactive call. Calls of active or inactive are those of the source. Calls come from the whole dose curve; as a rule, active = well fitted cell-killing curve with a large enough effect in the repeat runs; inconclusive = weak or mixed curves, or effect the other way; inactive = no such curve, though single readings can be large or run the other way.
# Test: qHTS assay for small molecule activators of the heat shock response signaling pathway - cell viability counter screen (AID 743209); note: nearly all actives have a fitted effect of over 50% in size
# Conditions: HSE-bla HeLa viability, CellTiter-Glo luminescence, 5 h; series mostly up to 62.6 µM; activity change, negative = cytotoxicity: at the top concentration
# Description: U.S. Tox21 Program National Center for Advancing Translational Sciences [NCATS] NIH Chemical Genomics Center [NCGC] U.S. Environmental Protection Agency [EPA] National Institutes of Environmental Health Sciences [NIEHS] National Toxicology Program [NTP] U.S. Food and Drug Administration [FDA] Tox21 Assay Overview: Various chemicals, environmental and physiological stress conditions may lead to the activation of heat shock response/ unfolded protein response (HSR/UPR). There are three heat shock transcription factors (HSFs) (HSF-1, -2, and -4) mediating transcriptional regulation of the human HSR. To identify the compounds that activate HSR signaling, HSE-bla HeLa cell line (Invitrogen, Carlsbad, CA, USA) containing a beta-lactamase reporter gene under the control of the heat shock response elements was used to screen Tox21 10K compound library. The cytotoxicity of the Tox21 compound library against the HSE-bla HeLa cell line was tested in parallel by measuring the cell viability using CellTiter-Glo assay (Promega, Madison, WI) in the same wells.
# Tox21 Assay Protocol Summary: The CellSensor HSE-bla HeLa cells (Invitrogen, Carlsbad, CA, USA) were dispensed at 1500 cells/6uL/well into 1536-well black wall/clear bottom plates using a Multidrop combi (Thermo Fisher Scientific, Waltham, MA) dispenser. After the assay plates were incubated at 37 C and 5% CO2 overnight, 23 nL of compounds dissolved in DMSO, positive controls or DMSO only was transferred to the assay plate by a Pintool station (Kalypsys, San Diego, CA). The plates were incubated at 37 C for 5 h. After 1 uL of LiveBLAzerTM B/G FRET substrate was added using a Flying Reagent Dispenser (FRD, Beckman Coulter, Indianapolis, IN, USA), the plates were incubated at room temperature for 2.5 h, and fluorescence intensity was measured by an Envision plate reader (PerkinElmer, Shelton, CT). For cell viability readout that measures cytotoxicity, 3 ul/well of CellTiter-Glo reagent was added into the assay plates using a FRD. After 30 min incubation at room temperature, the luminescence intensity in the plates was measured using a ViewLux (PerkinElmer) plate reader.
# % is set by controls: 0 for no effect and ±100 for the full control effect; potency is the fitted concentration of half-maximal effect.
SMILES,"activity change, negative = cytotoxicity",Potency
Cc1ccc(N)cc1C,2.09% [at 81.1 µM],
OC(c1ccc(Cl)cc1)(c1ccc(Cl)cc1)c1cccnc1,-23.1%,
CC(Cl)Cl,-2.72%,
O=C(Nc1ccccc1)Nc1ccnc(Cl)c1,-12.3%,
O=[N+]([O-])c1ccccc1CCl,-0.626% [at 81.1 µM],
CCCN(CCCl)c1c([N+](=O)[O-])cc(C(F)(F)F)cc1[N+](=O)[O-],-3.17%,
C=CCCl,16.9% [at 81.1 µM],
N#CCc1ccccc1,4.34% [at 81.1 µM],
CN(C)c1ccc(N(C)C)cc1,10.2%,
O=[N+]([O-])c1ccc(F)c([N+](=O)[O-])c1,-14.2% [at 81.1 µM],
CN1C(=O)C(O)N=C(c2ccccc2)c2cc(Cl)ccc21 (stereo not given),0.891% [at 81.1 µM],
COP(=S)(OC)Oc1ccc([N+](=O)[O-])cc1Cl,0.309%,
CCCC(=O)Cl,0.983%,
Clc1cccc(SC2CCNCC2)n1,5.98%,
CC1(C)CCC(Cc2ccc(Cl)cc2)C1(O)Cn1cncn1 (stereo not given),-11.5%,
CCOP(O)OCC,1.1%,
O=Cc1ccc2c(c1)OCO2,-6.12%,
CS/C(C)=N/OC(=O)N(C)SN(C)C(=O)O/N=C(\C)SC,-4.56%,
Cc1ccc2ccccc2c1,17%,
Nc1nc(=S)[nH][nH]1,1.07%,

SMILES,"activity change, negative = cytotoxicity",Potency
Clc1cc(Cl)c(Cl)c(Cl)c1,2.26%,
Cc1c(F)c(F)c(COC(=O)C2C(/C=C(\Cl)C(F)(F)F)C2(C)C)c(F)c1F (stereo not given),-1.52%,
CC1CC(CC2CCC(N)C(C)C2)CCC1N (stereo not given),-2.02% [at 81.1 µM],
CCCCOC(=O)c1ccccc1C(=O)OCc1ccccc1,4.17%,
CCC(COC(=O)c1cc(OC)c(OC)c(OC)c1)(c1ccccc1)N(C)C (stereo not given),1.23%,
CC(C)N(CCC(C(N)=O)(c1ccccc1)c1ccccn1)C(C)C (stereo not given),6.46%,
COCC(C)N(C(=O)CCl)c1c(C)csc1C (stereo not given),-6.28%,
CC(=O)[C@H]1CC[C@H]2[C@@H]3CC[C@H]4C[C@](C)(O)CC[C@]4(C)[C@H]3CC[C@]12C,4.77%,
O=C1CN=C(c2ccccc2)c2cc(Cl)ccc2N1CC1CC1,-18.3%,
Clc1ccc(C2(Cn3cncn3)CC(Br)CO2)c(Cl)c1 (stereo not given),-1.66%,
CNP(=O)(OC)Oc1ccc(C(C)(C)C)cc1Cl (stereo not given),3.93%,
Brc1ccc(Oc2ccccc2)cc1,,inactive
O=C(O)COc1ccc(Cl)cc1,-3.21%,
CCOP(=S)(OCC)Oc1nc(Cl)c(Cl)cc1Cl,,inactive
CN1C[C@H](CNC(=O)OCc2ccccc2)C[C@@H]2c3cccc4c3c(cn4C)C[C@H]21,4.45%,
CCc1ccc(C(=O)NN(C(=O)c2cc(C)cc(C)c2)C(C)(C)C)cc1,8.8%,
CC(C)(OO)c1ccccc1,,49 µM (active)
ClCCCCBr,15.5% [at 81.1 µM],
C[C@H]1CNCCc2ccc(Cl)cc21,1.28%,
O=C(NC(=O)c1c(F)cccc1F)Nc1cc(Cl)c(Oc2ncc(C(F)(F)F)cc2Cl)c(Cl)c1,-2.89%,
